Bioassay records deposited in PubChem BioAssay by Broad Institute.
IDE exosite FP = exo-site inhibitors of human IDE, primary screen, biochemical, fluorescence anisotropy, probe displacement | Insulin-degrading enzyme (Homo sapiens), P14735 | purified IDE, FL-6b probe fluorescence polarization; stronger effect = lower value | z-score at 20 µM | actives 6.3% (n = 17,000) | AID 1259349, 2017;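 active = z-score of -3 or lower, meaning strong loss of probe binding signal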;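 also: His-tagged human IDE residues 42-1019 made in E. coli with 30 nM FL-6b probe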
Target sequence (P14735 42-1019 limits assumed): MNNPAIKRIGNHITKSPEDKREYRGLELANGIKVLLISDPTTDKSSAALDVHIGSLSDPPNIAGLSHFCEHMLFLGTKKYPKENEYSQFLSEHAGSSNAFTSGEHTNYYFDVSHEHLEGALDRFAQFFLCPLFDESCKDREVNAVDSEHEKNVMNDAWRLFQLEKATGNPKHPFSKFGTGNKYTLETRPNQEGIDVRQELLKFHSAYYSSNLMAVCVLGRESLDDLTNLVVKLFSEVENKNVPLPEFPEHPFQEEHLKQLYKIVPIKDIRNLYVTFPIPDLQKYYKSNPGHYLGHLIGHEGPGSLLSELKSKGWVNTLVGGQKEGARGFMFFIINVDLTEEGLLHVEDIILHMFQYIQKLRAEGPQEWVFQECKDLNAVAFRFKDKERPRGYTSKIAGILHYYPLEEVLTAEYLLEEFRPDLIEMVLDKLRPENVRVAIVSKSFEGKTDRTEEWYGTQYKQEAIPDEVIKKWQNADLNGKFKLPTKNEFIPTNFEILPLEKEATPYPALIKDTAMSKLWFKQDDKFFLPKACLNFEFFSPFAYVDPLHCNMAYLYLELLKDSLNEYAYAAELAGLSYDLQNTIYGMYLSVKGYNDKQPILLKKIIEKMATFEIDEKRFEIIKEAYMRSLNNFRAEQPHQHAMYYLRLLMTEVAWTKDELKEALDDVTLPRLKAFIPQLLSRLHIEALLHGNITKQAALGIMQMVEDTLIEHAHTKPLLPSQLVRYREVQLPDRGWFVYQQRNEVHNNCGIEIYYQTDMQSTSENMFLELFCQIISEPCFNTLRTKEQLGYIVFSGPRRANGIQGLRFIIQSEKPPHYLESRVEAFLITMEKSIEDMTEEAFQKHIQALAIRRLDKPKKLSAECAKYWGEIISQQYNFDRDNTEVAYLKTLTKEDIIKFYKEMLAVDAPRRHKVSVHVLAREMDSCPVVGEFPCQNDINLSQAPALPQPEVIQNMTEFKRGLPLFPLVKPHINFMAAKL
Starred values were filed as active, the others as inactive; ! = a repeat was not active. The full list was thinned out, with hits kept by preference.

`CCC(=O)N1CC(=O)N2[C@H](CO)[C@@H](c3ccc(-c4ccccc4F)cc3)[C@@H]2C1` gave IDE exosite FP -5.2*.
For COc1ccc2c3c(n(C)c2c1)[C@H](CO)N(C(=O)c1ccncc1)CC31CN(C(C)=O)C1 the results were IDE exosite FP 0.63.
`C/C=C/c1ccc([C@H]2[C@H](CO)N3C(=O)CN(Cc4ccccc4)C[C@@H]23)cc1` gave IDE exosite FP -0.13.
Screening COCC#Cc1ccc([C@@H]2[C@H](CO)N3CCCCN(C(=O)NC4CCCC4)C[C@@H]23)cc1 returned IDE exosite FP -1.1.
COCC(=O)NC[C@H]1[C@H](c2ccccc2)[C@@H](CO)N1C(C)=O was read as IDE exosite FP 3.1.
For CCCC#Cc1ccc([C@@H]2[C@@H](CO)N3CCCCN(C(=O)NC4CCCC4)C[C@@H]23)cc1 the results were IDE exosite FP 1.3.
`CCCNC(=O)N1CC(=O)N2[C@H](CO)[C@H](c3ccc(C#Cc4ccccc4)cc3)[C@@H]2C1` gave IDE exosite FP -9.6*.
Screening COc1cccc(C#Cc2ccc([C@H]3[C@@H](CO)N4C(=O)CN(C(=O)C5CC5)C[C@@H]34)cc2)c1 returned IDE exosite FP -4.9*.
`CS(=O)(=O)N1[C@H](C#N)[C@H](c2ccc(-c3ccccc3F)cc2)[C@H]1CO` gave IDE exosite FP -1.7.
For N#C[C@@H]1[C@H](c2ccc(C3=CCCC3)cc2)[C@@H](CO)N1C(=O)C1CC1 the results were IDE exosite FP 5.2.
Screening N#C[C@@H]1N[C@H](CO)[C@@H]1c1ccc(-c2ccccc2F)cc1 returned IDE exosite FP 4.7.
For CO[C@H]1CC[C@H]2CCN(C)C(=O)[C@@H](C)CN(C)C(=O)c3cc(C#N)ccc3OC[C@H]1O2 the results were IDE exosite FP 0.0054.
`C[C@H]1CN([C@@H](C)CO)C(=O)CCCn2cc(nn2)CO[C@H]1CN(C)S(=O)(=O)c1ccc(-n2cccn2)cc1` gave IDE exosite FP -0.59.
O=C(NCC1CC1)[C@H]1[C@H](CO)[C@H]2Cn3c(ccc(-c4cccnc4)c3=O)[C@H]2N1Cc1cocn1 was read as IDE exosite FP -0.58.
For CN1CCN(C(=O)C[C@H]2CC[C@H]3[C@@H](COC[C@@H](O)CN3C(=O)Nc3ccc4c(c3)OCO4)O2)CC1 the results were IDE exosite FP 0.81.
O=C(CN1CCOCC1)N1CC[C@H]2[C@H](CO)Nc3ccc(Br)cc3[C@H]21 was read as IDE exosite FP 1.6.
O=C(c1cccc(F)c1)N1CCCCN2[C@H](CO)[C@H](c3ccc(/C=C/c4ccccc4)cc3)[C@H]2C1 was read as IDE exosite FP 1.3.
Screening Cc1ccccc1-c1ccc([C@H]2[C@H]3CN(C(=O)c4cccnc4)CC(=O)N3[C@H]2CO)cc1 returned IDE exosite FP -2.
`O=C(C1CC1)N1CC(=O)N2[C@H](C1)[C@H](c1ccc(-c3ccccc3F)cc1)[C@@H]2CO` gave IDE exosite FP -0.66.
`CC(C)C#Cc1ccc([C@@H]2[C@H]3CN(S(=O)(=O)c4ccccc4)CC(=O)N3[C@H]2CO)cc1` gave IDE exosite FP -0.016.
Screening CN1CCCCN2[C@H](CO)[C@H](c3ccc(C#CC4(O)CCCC4)cc3)[C@H]2C1 returned IDE exosite FP 3.5.
For COc1ccccc1NC(=O)N1CCCCN2[C@H](CO)[C@H](c3ccc(C#Cc4ccccc4)cc3)[C@H]2C1 the results were IDE exosite FP -0.26.
For Cc1cccc(-c2ccc(C3[C@@H]4CN(C(=O)c5ccncc5)C[C@H]3N4)cc2)c1 (stereo partly drawn) the results were IDE exosite FP -2.9.
For O=C(Nc1ccccc1F)N1CCCCN2[C@H](CO)[C@@H](c3ccc(-c4cccnc4)cc3)[C@@H]2C1 the results were IDE exosite FP -1.5.
For N#C[C@H]1[C@H](c2ccc(C#Cc3ccc(F)cc3)cc2)[C@H](CO)N1C(=O)C1CCCC1 the results were IDE exosite FP 4.
Cc1ccccc1S(=O)(=O)N1CCCCN2[C@H](C1)[C@H](c1ccc(-c3cccnc3)cc1)[C@@H]2CO was read as IDE exosite FP 4.1.
Screening Cc1cccc(-c2ccc([C@@H]3[C@@H](CO)N4C(=O)CN(C(=O)c5cccnc5)C[C@@H]34)cc2)c1 returned IDE exosite FP -13*.
CCC(=O)N1CCCCN2[C@H](C1)[C@H](c1ccc(C#Cc3cccnc3)cc1)[C@@H]2CO was read as IDE exosite FP -3.5*.
`Cc1ccccc1S(=O)(=O)N1CCCCN2[C@@H](CO)[C@H](c3ccc(-c4cccnc4)cc3)[C@@H]2C1` gave IDE exosite FP 2.3.
For O=C(C1CCCC1)N1CC(=O)N2[C@H](CO)[C@@H](c3ccc(C#CC4CCCC4)cc3)[C@@H]2C1 the results were IDE exosite FP 0.25.
CCC(=O)N1CC(=O)N2[C@@H](CO)[C@@H](c3ccc(C#Cc4cccc(F)c4)cc3)[C@@H]2C1 was read as IDE exosite FP -4.1*.
`O=C(c1ccc2c(c1)OCO2)N1CCCCN2[C@@H](CO)[C@@H](c3ccc(-c4ccccc4)cc3)[C@@H]2C1` gave IDE exosite FP 0.41.
For COCC(=O)N1[C@@H](CO)[C@@H]2c3ccccc3N(C(=O)Nc3ccccc3Cl)C[C@@H]21 the results were IDE exosite FP 1.8.
For OC[C@@H]1[C@H](c2ccc(-c3ccccc3)cc2)[C@H]2CN(Cc3cncnc3)CCCCN12 the results were IDE exosite FP 0.12.
For CC(=O)N1CC(=O)N2[C@@H](CO)[C@H](c3ccc(C#Cc4cccnc4)cc3)[C@@H]2C1 the results were IDE exosite FP 1.7.
For C/C=C/c1ccc([C@H]2[C@@H](CO)N(C(=O)CC)[C@H]2CNC(=O)c2ccncc2)cc1 the results were IDE exosite FP 0.46.
`O=C(c1ccc(F)cc1)N1CCCCN2[C@H](CO)[C@H](c3ccc(C#CC4(O)CCCC4)cc3)[C@H]2C1` gave IDE exosite FP -3.2*.
`O=C(c1ccc2c(c1)OCO2)N1CC(=O)N2[C@H](CO)[C@@H](c3ccc(-c4ccccc4)cc3)[C@H]2C1` gave IDE exosite FP 0.43.
For C[C@H]1CCCCO[C@H](CN(C)S(=O)(=O)c2cn(C)cn2)[C@@H](C)CN([C@@H](C)CO)C(=O)c2cc(N(C)C)ccc2O1 the results were IDE exosite FP 0.17.
For COc1ccccc1-c1ccc([C@H]2[C@@H](CO)N[C@@H]2CNC(=O)C2CCCC2)cc1 the results were IDE exosite FP -11*.
COc1ccc(-c2ccc([C@@H]3[C@@H](CO)N4C(=O)CN(Cc5ccc(F)cc5)C[C@@H]34)cc2)cc1 was read as IDE exosite FP 3.6.
Screening COc1ccc(-c2ccc([C@@H]3[C@H]4CN(C(=O)C5CCCC5)CC(=O)N4[C@H]3CO)cc2)cc1 returned IDE exosite FP -1.1.
For Cc1ccccc1-c1ccc([C@H]2[C@H](CO)N3C(=O)CN(C(=O)c4ccc(F)cc4)C[C@@H]23)cc1 the results were IDE exosite FP -16*.
C[C@H](CO)N1C[C@H](C)[C@H](CN(C)CC2CC2)Oc2ccc(NC(=O)CCC(F)(F)F)cc2CC1=O was read as IDE exosite FP -0.14.
